40 molecules from PubChem BioAssay (NCATS) can be followed below.

Molecules are shown by their SMILES. Records with an inconclusive call do not appear. A number with no mark means an inactive call. Calls follow the shape of the dose curve; as a rule, active = well fitted activation curve with a large enough effect; inconclusive = small, poorly fitted or top-dose-only effect; inactive = flat fitted curve, though single readings scatter.

The nature of the assay: Cellular Toxicity (caspase-3) H-4-II-E (AID 663).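 Also: cells exposed to compound for 16 hr before readout; 0% = DMSO basal and 100% = 100 µM tamoxifen.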 To be noted: H-4-II-E rat hepatoma; Potency: caspase-3 activation; series mostly up to 92.2 µM; caspase-3 activation: at the top concentration. The source says:
NIH Chemical Genomics Center [NCGC]
NIH Molecular Libraries Screening Centers Network [MLSCN]
National Institutes of Environmental Health Sciences [NIEHS]
National Toxicology Program [NTP]
We have developed a 1536-well cell-based assay for quantitative high throughput screening (qHTS) against a number of cell lines to determine in vitro caspase 3/7 of small molecules. This particular assay uses the H-4-II-E cell line which is derived from rat hepatoma.
NCGC Assay Protocol Summary:
The Caspase-Glo 3/7 assay (Promega) is a homogeneous method to measure caspase-3 and caspase-7 activities in cultured cells. The quantitation of caspase 3/7 activity is based on the cleavage of a peptide-aminoluciferin substrate. After caspase cleaves the substrate the free aminoluciferin is liberated and serves as the substrate of luciferase, which generates the light. The luminescent signal is proportional to amount of caspase 3/7 activity present.
Using the Caspase-Glo 3/7 assay, the amount of caspase 3/7 activity was measured in the H-4-II-E cell line with complete culture medium following compound treatment for 16 hours. The assay was performed in opaque white 1536-well plates. In the screen, tamoxifen and doxorubicin were used as positive controls. Library compounds were measured for their ability to cause the activation of caspase 3/7 in the cell line, as reflected by an increase in luminescence signal, in a concentration-dependent manner. Data were normalized to the controls for basal activity (DMSO only) and 100% stimulation (100 uM tamoxifen). AC50 values were determined from concentration-response data modeled with the standard Hill equation.
qHTS protocol for caspase 3/7 assay in H-4-II-E cells
[Step] [Parameter] [Value] [Description]
1. Reagent; 5 uL; 1500 H-4-II-E cells/well
2. Time; 5 hr; 37 °C incubation
4. Controls; 23 nL; Tamoxifen 0.23 uM to 100 uM & Doxorubicin 7.0 pM to 100 uM
5. Time; 16 hr; 37 °C incubation
6. Reagent; 5 uL; Caspase-Glo 3/7 reagent
7. Time; 20 min; Room Temperature
8. Detection; Luminescence; Viewlux plate reader
Keywords: caspase 3/7, apoptosis, H-4-II-E cell line, luminescence, NTPHTS, NTPHTS_NCGC, NIEHS, EPA, DSSTox, MLSMR, MLSCN, NIH Roadmap, qHTS, NCGC
For the molecule `CN(C)c1ccc(N)cc1`, the “caspase-3 activation” value was 0.176%.

Consider `Cl/C=C\Cl`, for which the “caspase-3 activation” value is 0.111%.

On to `CC12CC1(C)C(=O)N(c1cc(Cl)cc(Cl)c1)C2=O` (stereo not given), for which the “caspase-3 activation” value is 1.17%.

For the molecule `Oc1cc(Cl)c(Cl)c(Cl)c1Cl`, the “caspase-3 activation” value was 8.13%.

Take `Brc1cccc(-c2ccccc2)c1`: the “caspase-3 activation” value was -0.722%.

For the molecule `Cc1cc(C)cc(OP(=O)(Oc2cc(C)cc(C)c2)Oc2cc(C)cc(C)c2)c1`, the “caspase-3 activation” value was -1.54%.

Turning to `OCCCCO`, the “caspase-3 activation” value was -0.584%.

As to `Nc1cccc(Cl)c1`, the “caspase-3 activation” value is 4.88%.

Turning to `O=C(O)CCl`, the “caspase-3 activation” value is 0.164%.

Turning to `C=CCCC#N`, the “caspase-3 activation” value was -0.0575%.

With `CC(C)(C)OOC(=O)c1ccccc1`, the “caspase-3 activation” value is -0.145%.

Consider `Nc1cccc2ccccc12`, for which the “caspase-3 activation” value is 3.1%.

As to `O=[N+]([O-])c1ccc2c3c(cccc13)CC2`, the “caspase-3 activation” value is -0.255%.

As for `Clc1ccccc1`, the “caspase-3 activation” value is 0.151%.

`Cc1ccc2c(C)cccc2c1`: the “caspase-3 activation” value is 2.88%.

With `ClCc1ccccn1`, the “caspase-3 activation” value is 4.06%.

Regarding `O=C(Cl)c1ccccc1F`, the “caspase-3 activation” value was -0.445%.

With `COC(=O)Nc1cccc(OC(=O)Nc2cccc(C)c2)c1`, the “caspase-3 activation” value was -0.691%.

On to `O=C(O)c1cccc(Cl)c1`, for which the “caspase-3 activation” value is 2.1%.

For `NNC(N)=S`, the “caspase-3 activation” value is 0.433%.

Turning to `CC[N+](=O)[O-]`, the “caspase-3 activation” value was 1.92%.

For the molecule `CN(C)C(=O)Nc1cccc(C(F)(F)F)c1`, the “caspase-3 activation” value is 0.458%.

As for `CNC(=O)O/N=C/C(C)(C)S(C)=O` (stereo not given), the “caspase-3 activation” value was 0.302%.

Turning to `Cc1ccc(N)cc1N`, the “caspase-3 activation” value was 1.25%.

Turning to `Nc1ncc([N+](=O)[O-])s1`, the “caspase-3 activation” value was 0.135%.

For the molecule `c1ccc(P(c2ccccc2)c2ccccc2)cc1`, the “caspase-3 activation” value is 0.0259%.

As to `Nc1ccc([N+](=O)[O-])cc1N`, the “caspase-3 activation” value was 5.42%.

As to `O=[N+]([O-])c1cccc(CCl)c1`, the “caspase-3 activation” value was -3.33%.

On to `Cc1ccc(OP(=O)(Oc2ccc(C)cc2)Oc2ccc(C)cc2)cc1`, for which the “caspase-3 activation” value is -0.903%.

As for `CC(C)(Cl)[N+](=O)[O-]`, the “caspase-3 activation” value was 0.398%.

On to `CC(Cl)(Cl)Cl`, for which the “caspase-3 activation” value is 0.0723%.

Take `N#C/C=C/C#N`: the “caspase-3 activation” value was 12.9%.

Regarding `Cc1cc(Cl)ccc1O`, the “caspase-3 activation” value is 0.324%.

With `CCCCC#N`, the “caspase-3 activation” value was 0.491%.

Turning to `CN=C=O`, the “caspase-3 activation” value was 0.00674%.

For the molecule `C=CC(=O)OCC(C)C`, the “caspase-3 activation” value is -0.195%.

Turning to `CSSC`, the “caspase-3 activation” value was -0.316%.

In the case of `ClC(Cl)Br`, the “caspase-3 activation” value was -0.0596%.

`O=C(O)C(Cl)Br` (stereo not given): the “caspase-3 activation” value is -0.0988%.

For `O=C(O)c1cc(Cl)ccc1Cl`, the “caspase-3 activation” value was 1.42%.
